B1: design_607_777643b9-bd23-49d1-80ae-2b1434974efa_2258_dldesign_0_cycle1_af2pred (protein)
chain: AAVEEAKAALKKRYEKALKLAKEASEELYKEVVEKYKEYVAAAEAAKDPAEKVAALTAGNAFMYELIAEARSEIERKKEE
B2: design_607_777643b9-bd23-49d1-80ae-2b1434974efa_2272_dldesign_0_cycle1_af2pred (protein)
chain: NTQKAADKFSEAVRNLREAAKLGGEEVKEMAEKAILAAADDPEKGVEQAEKLLKYVKENVSEEVAKLVEEALKNFKEMAKLLN
B3: design_607_777643b9-bd23-49d1-80ae-2b1434974efa_2203_dldesign_0_cycle1_af2pred (protein)
chain: SAVEKEKEELKKEVEEAKKEAEKVIAGGTLEEGAKVADKAYQLAAEAASLGPEAEDIEKEAREVARRLREYGKERRA
B4: design_607_777643b9-bd23-49d1-80ae-2b1434974efa_1681_dldesign_0_cycle1_af2pred (protein)
chain: HMTPEQIAAAKATAAAAAALAANAATTTQAQITAVMDAAAAAMPEFADTFATLRATMLANYADKAGVAKGLAAVARMLAASAKAAE
B5: design_607_777643b9-bd23-49d1-80ae-2b1434974efa_1990_dldesign_0_cycle1_af2pred (protein)
chain: MKEIIKLESESLRKLVRVAREVAEADPSLKPLAEEAILAAADNPEEGAKKVEELAKASLKVEGGEEYAKKLKEVAEKLKEVEEIYK
B6: design_607_777643b9-bd23-49d1-80ae-2b1434974efa_1961_dldesign_0_cycle1_af2pred (protein)
chain: SEEEAKKKAEKAAEEAKKLAKEGAKFPEKAEELTEKAKEIAKELAKAGFPKLGSEAAAAAHEAQAEANLKKR
B7: design_607_777643b9-bd23-49d1-80ae-2b1434974efa_2298_dldesign_0_cycle1_af2pred (protein)
chain: VTPEELAEAAKKKDELLDAAFAALQAAKTVEEVEAVAKEFLAKAEELGKDPRYAAAAESFKKILTRMKEAAVKAIK
B8: design_607_777643b9-bd23-49d1-80ae-2b1434974efa_2300_dldesign_0_cycle1_af2pred (protein)
chain: GKKEEAKKYAEEAKKKIKELAKKAEKSTDEEEVKKLAEKARELAKKAIEYAKKELTPEEAAKVAKELSEAAHEAHEAAAIGLFNIRKK
B9: design_608_fd41b8f9-4da9-4c78-93ec-aaa316ed4933_3_dldesign_0_cycle1_af2pred (protein)
chain: GMEEESKAYKEALDKLSELGKEAEKAAKKGNEEVRKKLLKLKEEAEKKLDEGFEKGKEAAKEAKKFIEEKLKEVKKLLKELE
B10: design_607_777643b9-bd23-49d1-80ae-2b1434974efa_2143_dldesign_0_cycle1_af2pred (protein)
chain: GMEEEEKRREELKKKAEELIKKAHEAYENSAEASVTNKEAAEIYREAAKLYKKAAEAYRSGEKVEEGEKYEEEAKAKEKEAKALLEK
B11: design_608_fd41b8f9-4da9-4c78-93ec-aaa316ed4933_199_dldesign_0_cycle1_af2pred (protein)
chain: AEEYRKKAKELAEKAKKYVEKLKADPENAEEYYKKAVEYIHKLYELAAEAESEGHPEVAKEIRELARKIGEEAKKAYEEVKA
B12: design_607_777643b9-bd23-49d1-80ae-2b1434974efa_1467_dldesign_0_cycle1_af2pred (protein)
chain: AEERAKKVIKEAEELRKEAIALAEKYKENPEVRKLAVEAAHYALLAISAAKAGVKFLPYAEEYLKKAKELYEKGKALAEALEKEKEEK
B13: design_607_777643b9-bd23-49d1-80ae-2b1434974efa_2270_dldesign_0_cycle1_af2pred (protein)
chain: AAADATVDAAIAKLRALGKEYPEGADAFNQLADNLKKAAAKAKTPEAKIAAAKKAMATAEHILKTTKEAEERAKKRKEEEEK
B14: design_607_777643b9-bd23-49d1-80ae-2b1434974efa_2486_dldesign_0_cycle1_af2pred (protein)
chain: AAEKEAAKAEAAKLVEEAADAAVEKGAEGVEAIIKELEKAAKAASPEARVYYEKAIRTAKSLAEDVKELEN
B15: design_607_777643b9-bd23-49d1-80ae-2b1434974efa_1383_dldesign_0_cycle1_af2pred (protein)
chain: DGEEFLKKLKERGELIKKKYPVAAEEITKITDEAVKVAQKGIEDPEKFEEYKKEATDLLHKAREIGAEKEVEAKL
B16: design_607_777643b9-bd23-49d1-80ae-2b1434974efa_1377_dldesign_0_cycle1_af2pred (protein)
chain: AEVAALVKKASEAMGEARFNANAAEKIPEEAEEYAKKAEEAIKAFRDALAQIRALAAEASPETLAAADRAEARLKELEKKVKEALKK
B17: design_607_777643b9-bd23-49d1-80ae-2b1434974efa_1562_dldesign_0_cycle1_af2pred (protein)
chain: GKELLEKIKKLSEEAVFATADDPEKGKEKLEEAKKLVKEAEKLPEAPKAKEALEKAEKVSKSIIEDIEKAK
B18: design_607_777643b9-bd23-49d1-80ae-2b1434974efa_1959_dldesign_0_cycle1_af2pred (protein)
chain: MEKAEEYLEEAKKALEKAEEYIAKAAADPANRAAYAAKAAQYAQEARILADGLELVDPSMKPEAEELRERARELIKKLAAVL
B19: design_607_777643b9-bd23-49d1-80ae-2b1434974efa_2248_dldesign_0_cycle1_af2pred (protein)
chain: AAAEAAAKAKEAAKKAAAIAKEGIAKQEKAAKEGDAEKVREIAKEVRTKLAAEAKATPEGAKAYAAAAHDVYEAAAEYSQEAKKAK
B20: design_607_777643b9-bd23-49d1-80ae-2b1434974efa_1699_dldesign_0_cycle1_af2pred (protein)
chain: SEKVEEVAKKEAEKIKEVAKKYGIEEEGKKAVERLKKKAEEAKKWKKPEIGAESVKTYGEGALKSVEILGKKKAA
B21: design_607_777643b9-bd23-49d1-80ae-2b1434974efa_2358_dldesign_0_cycle1_af2pred (protein)
chain: MEEEAKRILEEAEKKAKEAEAIAKSGKNTKEAEKLAREALKLVKENAPIIPKEEALKAAKKALEVLFEATEAAN
B22: design_608_fd41b8f9-4da9-4c78-93ec-aaa316ed4933_71_dldesign_0_cycle1_af2pred (protein)
chain: AKEEKEKEIEKLKKKAERLAERAKKVAEEAEKAGFEEVAKKIKEKAKELEKAAESMKEDYEKGKKEASEKAGELSEVMAEAKYLLAKK
B23: design_607_777643b9-bd23-49d1-80ae-2b1434974efa_1839_dldesign_0_cycle1_af2pred (protein)
chain: GMEAGKKALAEADKAGAAAIAAAKAGDVKAASAAAGEAYFYLAEAYVEFGPEADEEIKAKRQALLDALKKATAEAAA
B24: design_607_777643b9-bd23-49d1-80ae-2b1434974efa_2234_dldesign_0_cycle1_af2pred (protein)
chain: SAAVKAAAEKAIAAFEAVAKKAKKAAEEGAKPEEVEKLRKELEKARKAGKEVAKKAAADPELVKKLSNAAFEAYEAIAEAAFAA
B25: design_607_777643b9-bd23-49d1-80ae-2b1434974efa_1601_dldesign_0_cycle1_af2pred (protein)
chain: ASEEVKKQAEASSAAYREAKKVAKYVKANAADPKAAEIAKKANALIEEAMTGDAETAEKKTKEIAKLAKE
B26: design_608_fd41b8f9-4da9-4c78-93ec-aaa316ed4933_178_dldesign_0_cycle1_af2pred (protein)
chain: AATEEANKALLEAKEAIVDAYNEKYKLDPEEGKKLRKELLKKLAEAYASENAAEKLKEIKKEAKKLAEEYEKKN
B27: design_607_777643b9-bd23-49d1-80ae-2b1434974efa_1995_dldesign_0_cycle1_af2pred (protein)
chain: EKEKELKEEVKEAGKRAEERVSRRAAKATNQQQKEATKALADNAIASIRKLAEEKGKETGKEEEFKKLAEEAEKKISAIVEAV
B28: design_607_777643b9-bd23-49d1-80ae-2b1434974efa_1871_dldesign_0_cycle1_af2pred (protein)
chain: DMKEEAKKVAKEAKEVAKKVYELDPAKGSELSAKIHEAEALVKHPKFAEEGLKELKETLKKAKELLKKLE
B29: design_608_fd41b8f9-4da9-4c78-93ec-aaa316ed4933_209_dldesign_0_cycle1_af2pred (protein)
chain: AEEEEEKKREKLLEEAKKLGKEAAKYVKKAIAKGKTEEATALAAEASKALLALYDLDAAGEPYEKAKAEYDKIKELTEKIKALAE
B30: design_608_fd41b8f9-4da9-4c78-93ec-aaa316ed4933_161_dldesign_0_cycle1_af2pred (protein)
chain: ITEEQKKVAEKLVERAEEVGKKAIEAGYPELGKKVLELAKETRKALEVSAEEAAKKAAELAQLKAEAEFEIKK
B31: design_607_777643b9-bd23-49d1-80ae-2b1434974efa_2469_dldesign_0_cycle1_af2pred (protein)
chain: KKITMEEQETLVNSSDDAAYYDVINTPEAAEKAKEAKATRDSLVAKWKAEDPEGGEKLKKVADHIYENSYKISKRILEEKKE
B32: design_607_777643b9-bd23-49d1-80ae-2b1434974efa_1448_dldesign_0_cycle1_af2pred (protein)
chain: AAAEEARKAAITAAADTLAEADGDVYLAANELAKKVGPEAGKAILEKAKAARKEALAAIKEDPAAGAALAKRKGEEILKEAKELIEKA
B33: design_607_777643b9-bd23-49d1-80ae-2b1434974efa_2236_dldesign_0_cycle1_af2pred (protein)
chain: EAKKYAEKAEKLAKEAEESTDDYEKAKKYAEEARKYAKKAVAYAKANPEDKEAKELAKKAIEAAHKAQEALAEAKAN
B34: design_607_777643b9-bd23-49d1-80ae-2b1434974efa_2023_dldesign_0_cycle1_af2pred (protein)
chain: SAEAAAVKAEVDALTAAAVAATPEEAAKLGSQAAALAYEAAAEYASLSAREKDPEKAAEYKALADALREAARAARDRVAAAIAAKLA
B35: design_607_777643b9-bd23-49d1-80ae-2b1434974efa_2448_dldesign_0_cycle1_af2pred (protein)
chain: SAEEEAKKLLEEAKKLAEEAGKSKDPEEAEKLAREAIKLAEKAAKLGLKEEASKVAHLARENLAEAQYRYRKEKK
B36: design_607_777643b9-bd23-49d1-80ae-2b1434974efa_1902_dldesign_0_cycle1_af2pred (protein)
chain: DVEKVAKEAIEKLEEYGKRVPELAPEAKKAIERVKRRKEEGEKNPKFAPASIEAIKDTAENLKKKAEKLEKA
B37: design_607_777643b9-bd23-49d1-80ae-2b1434974efa_1637_dldesign_0_cycle1_af2pred (protein)
chain: MEKDEALVERAFEAGGELFEKYPEGSKIASAMIRAATIARKDPEAGLEYLRERGLELGEEVAEEATERFRKILEEL
B38: design_607_777643b9-bd23-49d1-80ae-2b1434974efa_2342_dldesign_0_cycle1_af2pred (protein)
chain: SEAQKEGKAFSAMMKTASEKGKELSKKTGTPLAEMAKIVQDIADAYAKGPEEIKKVAKTPEAKELATAAYDTYEKTYKA

molecular target: VTCN1, Q7Z7D3
Sequence (Q7Z7D3 whole entry): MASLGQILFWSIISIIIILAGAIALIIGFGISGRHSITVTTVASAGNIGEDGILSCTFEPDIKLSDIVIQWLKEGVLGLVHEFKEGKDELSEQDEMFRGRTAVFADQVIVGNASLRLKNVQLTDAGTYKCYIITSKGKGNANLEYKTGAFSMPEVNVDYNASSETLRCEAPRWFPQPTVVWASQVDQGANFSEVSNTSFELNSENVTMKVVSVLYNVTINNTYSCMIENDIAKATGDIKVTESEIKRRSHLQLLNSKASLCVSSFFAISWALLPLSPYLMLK

Binding in a display sort, inactive:
B1 not found, B2 not found, B3 not found, B4 not found, B5 not found, B6 not found, B7 not found, B8 not found, B9 not found, B10 not found, B11 not found, B12 not found, B13 not found, B14 not found, B15 not found, B16 not found, B17 not found, B18 not found, B19 not found, B20 not found, B21 not found, B22 not found, B23 not found, B24 not found, B25 not found, B26 not found, B27 not found, B28 not found, B29 not found, B30 not found, B31 not found, B32 not found, B33 not found, B34 not found, B35 not found, B36 not found, B37 not found, B38 not found

— PMC13494018
